# Experimental data as given in the supplement of paper PMC10670038.
# Structures can show the parent of a compound that is named as a salt. ± gives the standard deviation of the averaged measurements. Whole data set: some 2,000 compounds, median “relative cell viability vs DMSO, compound alone” near 1.1, cut for the lowest 2% near 0.29. The full list was thinned out, with the lowest values kept by preference.
# System: TE10
# Experiment: relative cell viability vs DMSO, compound alone (fraction); TE10 is an esophageal squamous carcinoma line; higher = less cytotoxic
# Details: 2 µM; 48 h
# Procedure: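 TE10 ESCC cells (1,000/well, 384-well plates) were treated with Selleck bioactive library compounds at 2 uM alone for 48 h. Viability was read by CellTiter-Glo and expressed relative to DMSO wells. Two technical replicates (A, B).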
row,Structure (SMILES),relative cell viability
1,Cc1c(Cl)c(OCC(=O)N2CCN(C)CC2)nc2sc(C(=O)NC3CC3)c(N)c12,1.04 ± 0.019
2,O=C1CCC[C@@H]2[C@H]3CCCN4CCC[C@@H](CN12)[C@@H]34 [(+)-Matrine],1.1 ± 0.059
3,O=S(=O)(F)Cc1ccccc1,0.978 ± 0.021
4,"O=[N+]([O-])C=Cc1ccc2c(c1)OCO2 [MNS (3,4-Methylenedioxy-β-nitrostyrene, MDBN)]",0.742 ± 0.054
5,CC(C)=CCC[C@]1(C)C=Cc2c(O)c3c(c(CC=C(C)C)c2O1)O[C@]12C(=C[C@@H]4C[C@H]1C(C)(C)O[C@@]2(C/C=C(/C)C(=O)O)C4=O)C3=O [Gambogic Acid],0.0673 ± 0.0049
6,C[C@H]1CCC/C=C/[C@@H]2C[C@H](O)C[C@H]2[C@H](O)/C=C/C(=O)O1 [Brefeldin A],0.2497 ± 0.0017
7,Cc1sc2c(c1C)C(c1ccc(Cl)cc1)=NC(CC(N)=O)c1nnc(C)n1-2 (stereo not given),0.954 ± 0.053
8,CC1=C(O)C(=O)C=C2C1=CC=C1[C@@]2(C)CC[C@@]2(C)[C@@H]3C[C@](C)(C(=O)O)CC[C@]3(C)CC[C@]12C [Celastrol],0.306 ± 0.0087
9,Cc1sc2c(c1C)C(c1ccc(Cl)cc1)=N[C@@H](CC(=O)OC(C)(C)C)c1nnc(C)n1-2,0.9008 ± 0.0079
10,Cc1cc(C(C#N)c2ccc(Cl)cc2)c(Cl)cc1NC(=O)c1cc(I)cc(I)c1O (stereo not given) [Closantel],1.12 ± 0.019
11,Cc1c(N)nc(C(CC(N)=O)NCC(N)C(N)=O)nc1C(=O)NC(C(=O)NC(C)C(O)C(C)C(=O)NC(C(=O)NCCc1nc(-c2nc(C(=O)NCCC[S+](C)C)cs2)cs1)C(C)O)C(O[C@@H]1O[C@@H](CO)[C@@H](O)[C@H](O)[C@@H]1O[C@H]1O[C@H](CO)[C@@H](O)[C@H](OC(N)=O)[C@@H]1O)c1cnc[nH]1 (stereo not given in full) [Bleomycin Sulfate],0.856 ± 0.038
12,CN1C2CC(O)CC1C1OC12 (stereo not given) [Scopine],0.808 ± 0.14
13,O=C(O)CCCc1ccc(N(CCCl)CCCl)cc1 [Chloroambucil],1.14 ± 0.012
14,C[C@@H]1CC[C@@]2(OC1)O[C@H]1C[C@H]3[C@@H]4CC=C5C[C@@H](O[C@@H]6O[C@H](CO)[C@@H](O[C@@H]7O[C@@H](C)[C@H](O)[C@@H](O)[C@H]7O)[C@H](O)[C@H]6O[C@@H]6O[C@@H](C)[C@H](O)[C@@H](O)[C@H]6O)CC[C@]5(C)[C@H]4CC[C@]3(C)[C@H]1[C@@H]2C [Dioscin],0.189 ± 0.051
15,C=CC[C@]1(O)CC[C@H]2[C@@H]3CCC4=CC(=O)CCC4=C3C=C[C@@]21C [Altrenogest],1.115 ± 0.0019
